Laboratory results from PubChem BioAssay AID1159580 (chemical genetic matrix, 2015).
In all, about 5,500 compounds went through this assay and about 2,000 (36%) were called active. Inconclusive results (about 18%) are left out. No stated cut-off is given here; in the data, active means normalized growth mostly below about 0.91 (no sharp cut-off); inconclusive means no clear call, values can overlap the other calls; inactive means mostly above about 0.92. The list shows a part of the results.

Assay: chemical genetic growth profiling, strain panel (AID 1159580);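 further: tested at 20 µM; growth read once vehicle control cultures reached saturation at 30 °C; 1 = growth at the plate median or of vehicle wells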
Conditions: growth OD

Measured: normalized growth

CCOC(=O)NC1=C(C2CC2)C(=O)C(NC(=O)OCC)=C(C2CC2)C1=O
inactive: S. cerevisiae deletion strains, locus YAL013W, strain DEP1, stronger effect = lower value 0.97 | S. cerevisiae deletion strains, locus YBR021W, strain FUR4, stronger effect = lower value 0.961 | S. cerevisiae deletion strains, locus YBR229C, strain ROT2, stronger effect = lower value 1 | S. cerevisiae deletion strains, locus YCL029C, strain bik1, stronger effect = lower value 0.993 | S. cerevisiae deletion strains, locus YDL035C, strain GPR1, stronger effect = lower value 1 | S. cerevisiae deletion strains, locus YDL074C, strain BRE1, stronger effect = lower value 1.04 | S. cerevisiae deletion strains, locus YDL101C, strain DUN1, stronger effect = lower value 1 | S. cerevisiae deletion strains, locus YDL134C, strain PPH21, stronger effect = lower value 1 | S. cerevisiae deletion strains, locus YDL185W, strain tfp1, stronger effect = lower value 0.98 | S. cerevisiae deletion strains, locus YDL192W, strain arf1, stronger effect = lower value 0.991 | S. cerevisiae deletion strains, locus YDR101C, strain arx1, stronger effect = lower value 0.993 | S. cerevisiae deletion strains, locus YDR150W, strain NUM1, stronger effect = lower value 0.99 | S. cerevisiae deletion strains, locus YDR162C, strain NBP2, stronger effect = lower value 1.01 | S. cerevisiae deletion strains, locus YDR318W, strain mcm21, stronger effect = lower value 0.99 | S. cerevisiae deletion strains, locus YDR388W, stronger effect = lower value 0.995 | S. cerevisiae deletion strains, locus YDR502C, strain sam2, stronger effect = lower value 0.996 | S. cerevisiae deletion strains, locus YEL061C, strain CIN8, stronger effect = lower value 0.995 | S. cerevisiae deletion strains, locus YER110C, stronger effect = lower value 0.98 | S. cerevisiae deletion strains, locus YER155C, strain BEM2, stronger effect = lower value 0.994 | S. cerevisiae deletion strains, locus YER167W, strain BCK2, stronger effect = lower value 0.98 | S. cerevisiae deletion strains, locus YGL078C, strain dbp3, stronger effect = lower value 0.983 | S. cerevisiae deletion strains, locus YGL086W, strain mad1, stronger effect = lower value 0.982 | S. cerevisiae deletion strains, locus YGL248W, strain PDE1, stronger effect = lower value 1 | S. cerevisiae deletion strains, locus YGR078C, strain PAC10, stronger effect = lower value 1.01 | S. cerevisiae deletion strains, locus YGR135W, strain pre9, stronger effect = lower value 1 | S. cerevisiae deletion strains, locus YGR229C, strain SMI1, stronger effect = lower value 1.04 | S. cerevisiae deletion strains, locus YGR252W, strain gcn5, stronger effect = lower value 1.02 | S. cerevisiae deletion strains, locus YHR030C, strain SLT2, stronger effect = lower value 0.986 | S. cerevisiae deletion strains, locus YHR079C, strain IRE1 (second series), stronger effect = lower value 0.99 | S. cerevisiae deletion strains, locus YHR094C, strain hxt1, stronger effect = lower value 0.976 | S. cerevisiae deletion strains, locus YHR129C, strain ARP1, stronger effect = lower value 0.999 | S. cerevisiae deletion strains, locus YHR200W, strain rpn10, stronger effect = lower value 0.992 | S. cerevisiae deletion strains, locus YIL066C, strain RNR3, stronger effect = lower value 1 | S. cerevisiae deletion strains, locus YIL073C, strain SPO22, stronger effect = lower value 0.9 | S. cerevisiae deletion strains, locus YIL125W, strain kgd1, stronger effect = lower value 0.988 | S. cerevisiae deletion strains, locus YIR030C, strain dcg1, stronger effect = lower value 0.995 | S. cerevisiae deletion strains, locus YJL095W, strain BCK1, stronger effect = lower value 1.05 | S. cerevisiae deletion strains, locus YJL134W, strain LCB3, stronger effect = lower value 0.993 | S. cerevisiae deletion strains, locus YJL168C, strain set2, stronger effect = lower value 0.993 | S. cerevisiae deletion strains, locus YJL187C, strain SWE1 (second series), stronger effect = lower value 0.988 | S. cerevisiae deletion strains, locus YJR043C, strain POL32, stronger effect = lower value 0.997 | S. cerevisiae deletion strains, locus YJR075W, strain HOC1, stronger effect = lower value 0.999 | S. cerevisiae deletion strains, locus YKL009W, strain mrt4, stronger effect = lower value 0.973 | S. cerevisiae deletion strains, locus YKL068W, stronger effect = lower value 0.98 | S. cerevisiae deletion strains, locus YKL085W, strain MDH1 (second series), stronger effect = lower value 0.984 | S. cerevisiae deletion strains, locus YKL085W, strain MDH1, stronger effect = lower value 0.984 | S. cerevisiae deletion strains, locus YKL190W, strain CNB1, stronger effect = lower value 0.994 | S. cerevisiae deletion strains, locus YKR001C, strain vps1, stronger effect = lower value 0.989 | S. cerevisiae deletion strains, locus YLR039C, strain RIC1, stronger effect = lower value 0.96 | S. cerevisiae deletion strains, locus YLR058C, strain SHM2, stronger effect = lower value 0.984 | S. cerevisiae deletion strains, locus YLR102C, strain apc9, stronger effect = lower value 0.992 | S. cerevisiae deletion strains, locus YLR262C, strain YPT6, stronger effect = lower value 1.01 | S. cerevisiae deletion strains, locus YLR268W, strain sec22, stronger effect = lower value 1.01 | S. cerevisiae deletion strains, locus YLR330W, strain CHS5, stronger effect = lower value 0.989 | S. cerevisiae deletion strains, locus YLR342W, strain FKS1 (second series), stronger effect = lower value 0.976 | S. cerevisiae deletion strains, locus YLR371W, strain rom2, stronger effect = lower value 0.976 | S. cerevisiae deletion strains, locus YLR418C, strain cdc73, stronger effect = lower value 1.03 | S. cerevisiae deletion strains, locus YML016C, strain PPZ1, stronger effect = lower value 0.99 | S. cerevisiae deletion strains, locus YML032C, strain rad52, stronger effect = lower value 0.985 | S. cerevisiae deletion strains, locus YML124C, strain tub3, stronger effect = lower value 0.988 | S. cerevisiae deletion strains, locus YMR078C, strain ctf18, stronger effect = lower value 0.993 | S. cerevisiae deletion strains, locus YMR223W, strain ubp8, stronger effect = lower value 0.979 | S. cerevisiae deletion strains, locus YMR263W, strain SAP30, stronger effect = lower value 1.01 | S. cerevisiae deletion strains, locus YMR307W, strain GAS1, stronger effect = lower value 0.999 | S. cerevisiae deletion strains, locus YNL067W, strain RPL9B, stronger effect = lower value 1.03 | S. cerevisiae deletion strains, locus YNL128W, strain TEP1, stronger effect = lower value 1.01 | S. cerevisiae deletion strains, locus YNL153C, strain GIM3, stronger effect = lower value 1.01 | S. cerevisiae deletion strains, locus YNL233W, strain BNI4, stronger effect = lower value 1.01 | S. cerevisiae deletion strains, locus YNL250W, strain rad50, stronger effect = lower value 0.981 | S. cerevisiae deletion strains, locus YNL271C, strain bni1, stronger effect = lower value 0.984 | S. cerevisiae deletion strains, locus YNL298W, strain CLA4, stronger effect = lower value 0.985 | S. cerevisiae deletion strains, locus YNL307C, strain MCK1, stronger effect = lower value 0.985 | S. cerevisiae deletion strains, locus YNL322C, strain KRE1, stronger effect = lower value 0.998 | S. cerevisiae deletion strains, locus YNR052C, strain pop2, stronger effect = lower value 0.98 | S. cerevisiae deletion strains, locus YOL006C, strain TOP1, stronger effect = lower value 1.1 | S. cerevisiae deletion strains, locus YOL012C, strain htz1 1.15 | S. cerevisiae deletion strains, locus YOL147C, strain pex11, stronger effect = lower value 0.986 | S. cerevisiae deletion strains, locus YOR061W, strain CKA2, stronger effect = lower value 1 | S. cerevisiae deletion strains, locus YOR069W, strain VPS5, stronger effect = lower value 0.995 | S. cerevisiae deletion strains, locus YOR136W, strain idh2, stronger effect = lower value 0.983 | S. cerevisiae deletion strains, locus YOR144C, strain elg1, stronger effect = lower value 1 | S. cerevisiae deletion strains, locus YOR184W, strain ser1, stronger effect = lower value 0.974 | S. cerevisiae deletion strains, locus YOR316C, strain cot1, stronger effect = lower value 0.985 | S. cerevisiae deletion strains, locus YPL055C, strain LGE1, stronger effect = lower value 1.04 | S. cerevisiae deletion strains, locus YPL241C, strain CIN2, stronger effect = lower value 0.999 | S. cerevisiae deletion strains, locus YPR119W, strain clb2, stronger effect = lower value 0.988 | S. cerevisiae deletion strains, locus YPR141C, strain kar3, stronger effect = lower value 0.984 | S. cerevisiae deletion strains, locus YPR163C, strain tif3, stronger effect = lower value 0.988 | S. cerevisiae deletion strains, locus YPR167C, strain met16, stronger effect = lower value 1 | S. cerevisiae deletion strains, strain wtn01, stronger effect = lower value 0.995 | S. cerevisiae strains, strain wild type, stronger effect = lower value 0.995
